The compounds below were run on GAK.
`COc1cc2ncnc(Nc3cccc(Br)c3)c2cc1OC.Cl` [GI230329] showed a Kd of 0.029 µM.
`COc1cccc(C2=C(Nc3cc(Cl)c(O)c(Cl)c3)C(=O)NC2=O)c1` [SB-390767] gave a Kd of over 10 µM.
In the case of `c1ccc(-c2ccnc3[nH]ccc23)cc1` [SB-693578], the Kd is reported as 3.7 µM.

What follows are compounds tested on GSK3A.
In the case of `O=c1cc(N2CCOCC2)nc2n(Cc3ccccc3F)ccn12` [GSK2297428], the Kd is reported as over 10 µM.
For `COc1ccc(CSc2nnc(-c3ccc4nccn4c3)o2)cc1C(F)(F)F`, the Kd was 0.25 µM.
For `COc1ccc(CSc2nnc(-c3ccc4ncsc4c3)o2)cc1C(F)(F)F`, the Kd was 0.079 µM.
Work on `O=C(Nc1n[nH]c2nc(-c3ccco3)c(Br)cc12)C1CCN(Cc2ccccc2)C1.O=C(O)[C@H](O)[C@@H](O)C(=O)O` (stereo not drawn) [SB-742034] yielded a Kd of 0.13 µM.
Compound `O=C(Nc1n[nH]c2nc(-c3cccs3)c(Br)cc12)C1CCCC1` [SB-743341] has a Kd of 0.062 µM.
Compound `O=C(Nc1n[nH]c2nc(-c3cccs3)c(Br)cc12)C1CC1` [SB-735297] has a Kd of 0.091 µM.

The compounds below were run on GSK3B.
Compound `COc1ccc(CSc2nnc(-c3ccc4nccn4c3)o2)cc1C(F)(F)F` has a Kd of 0.022 µM.
Work on `COc1ccc(CSc2nnc(-c3ccc4ncsc4c3)o2)cc1C(F)(F)F` yielded a Kd of 0.039 µM.
`O=C(Nc1n[nH]c2nc(-c3cccs3)c(Br)cc12)C1CCCC1` [SB-743341] showed a Kd of 0.12 µM.

What follows are compounds tested on JAK2(JH1domain-catalytic).
`Nc1cccc(-c2ccc3c(N)n[nH]c3c2)n1` [GSK2192730] gave a Kd of over 10 µM.
With `COc1ccc(Nc2nccc(N3CCC(NC(=O)c4cc5ccccc5s4)C3)n2)cc1` (stereo not drawn) [GSK1379738] the Kd was 1.8 µM.
In the case of `Cn1cncc1C(=O)NC1CCN(c2ccnc(Nc3ccc(F)cc3)n2)C1` (stereo not drawn) [GSK1379717], the Kd is reported as 1.5 µM.
`COc1ccc2cc(-c3nc(-c4ccccc4C(C)C)[nH]c3-c3ccncc3)ccc2c1` [SB-660566] was tested, and the Kd was over 10 µM.

These compounds were tested on T1, JNK2.
T1 construct: gene MAPK9
In the case of `Nc1nccc(-c2c(-c3ccc(F)cc3)ncn2C2CCN(Cc3ccccc3)CC2)n1` [SB-219980], the Kd is reported as 0.043 µM.
For `Fc1ccc(-c2nc[nH]c2-c2ccncc2)cc1` [SB-217360], the Kd was 0.085 µM.
In the case of `Fc1ccc(-c2nc3n(c2-c2ccncc2)CCS3)cc1` [GI98581], the Kd is reported as 0.27 µM.
`Fc1ccc(-c2nn3cccc(F)c3c2-c2ccncc2)cc1` [GW475620] gave a Kd of 0.23 µM.
Compound `CCCCc1nn2ncccc2c1-c1ccnc(NC2CC2)n1` [GW684374] has a Kd of 1.3 µM.
For `CNC(=O)c1ccc(C)c(-n2c(C)cc(OCc3ccc(F)cc3F)c(Br)c2=O)c1`, the Kd was over 10 µM.

What follows are compounds tested on T2, JNK3.
T2 construct: gene MAPK10
`Nc1nccc(-c2c(-c3ccc(F)cc3)ncn2C2CCN(Cc3ccccc3)CC2)n1` [SB-219980] was tested, and the Kd was 0.031 µM.
`Fc1ccc(-c2nc[nH]c2-c2ccncc2)cc1` [SB-217360] gave a Kd of 0.011 µM.
`Fc1ccc(-c2nc3n(c2-c2ccncc2)CCS3)cc1` [GI98581] was tested, and the Kd was 0.057 µM.
Compound `Fc1ccc(-c2nn3cccc(F)c3c2-c2ccncc2)cc1` [GW475620] has a Kd of 0.058 µM.
In the case of `CCCCc1nn2ncccc2c1-c1ccnc(NC2CC2)n1` [GW684374], the Kd is reported as 0.74 µM.
With `CNC(=O)c1ccc(C)c(-n2c(C)cc(OCc3ccc(F)cc3F)c(Br)c2=O)c1` the Kd was over 10 µM.

These compounds were tested on KIT.
Compound `Cc1ccc(NC(=O)Nc2ccccc2)cc1-c1ccc(C(=O)Nc2ccncc2)cc1` [GSK1398471] has a Kd of 0.14 µM.
Work on `Cc1ccc(NC(=O)Nc2ccc(Cl)c(C(F)(F)F)c2)cc1-c1ccc(C(=O)Nc2ccncc2)cc1` [GSK1398470] yielded a Kd of 0.56 µM.
`Cc1ccc(NC(=O)Nc2ccc(Cl)cc2)cc1-c1ccc(C(=O)Nc2ccncc2)cc1` [GSK1398472] was tested, and the Kd was 0.14 µM.
`Cc1ccc(NC(=O)Nc2ccccc2F)cc1-c1ccc(C(=O)Nc2ccncc2)cc1` [GSK1398477] showed a Kd of 0.45 µM.
In the case of `CS(=O)(=O)Cc1ccc(Nc2nccc(-c3c(-c4cccc(NC(=O)C5CCCCC5)c4)nn4ncccc34)n2)cc1` [GSK350559], the Kd is reported as 0.11 µM.
`COc1cccc(NC(=O)Nc2ccc(C)c(-c3ccc(C(=O)Nc4ccncc4)cc3)c2)c1` [GSK1398474] was tested, and the Kd was 0.073 µM.
Compound `Cc1ccc(NC(=O)c2ccc(Cl)cc2)cc1-c1ccc(C(=O)Nc2ccncc2)cc1` [GSK1398467] has a Kd of 0.17 µM.
`Cc1cnc(N)c(/C=C/c2cncc(C(=O)NCCc3ccc(Cl)cc3Cl)c2)c1.Cl` [GSK190937] showed a Kd of 0.15 µM.

From PMC5540273 (PLoS ONE, 2017)
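Note: kd values determined as follow-up on hits from a single-replicate KINOMEscan panel screen.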
